According to PubChem BioAssay (Tox21):
Records with an inconclusive call do not appear. The source made the active and inactive calls. Unless noted, the call rests on the fitted dose curve; in most records, active means well fitted curve in the direction sought with a large enough effect in the repeat runs; inconclusive means weak or mixed curves; inactive means no such curve, though single readings can be large; an effect the other way counts as inactive or inconclusive.

Tests used:
[1] = qHTS assay to identify small molecule antagonists of the estrogen related receptor (ERR) signaling pathway from Tox21 library - cell viability counter screen (AID 1224834); further: nearly all actives have a fitted effect of over 30% in size; further: potency means the concentration at half of the fitted maximal effect
How it was run: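 ERR cells, 2,000/well; 6 h settle at 37 C/5% CO2; pin-tool compound transfer in DMSO; 17.5 h at 37 C; CellTiter-Fluor, 30 min; fluorescence intensity.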

[2] = biological target: Luciferin 4-monooxygenase (Photinus pyralis) (UniProt P08659); test: qHTS assay to identify small molecule inhibitors of firefly luciferase (AID 1224835); further: nearly all actives have a fitted effect of over 25% in size
How it was run: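 Biochemical qHTS: compounds run as interplate titrations against purified firefly enzyme, with D-luciferin and ATP each at its KM concentration. Light output recorded by CCD imaging.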

[3] = qHTS assay to identify small molecule agonists of the constitutive androstane receptor (CAR) signaling pathway - cell viability counter screen (AID 1224836); further: nearly all actives have a fitted effect of over 45% in size
How it was run: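 Double-stable HepG2 hepatoma cells (hCAR plus CYP2B6-2.2kb) are treated for 23 h at 37 C with test compounds in 15-point concentration series. PK11195 at 0.75 uM final is co-added. Cell viability is quantified by CellTiter-Fluor.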

[4] = qHTS assay to identify small molecule antagonists of the constitutive androstane receptor (CAR) signaling pathway - cell viability counter screen (AID 1224837); further: nearly all actives have a fitted effect of over 45% in size
How it was run: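 Viability was measured with CellTiter-Fluor in a HepG2 line carrying stably transfected hCAR and a CYP2B6-2.2kb construct. Cells were exposed for 23 hr at 37 C to 15 compound concentrations with 50 nM CITCO as agonist.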

[5] = biological target: Nuclear receptor subfamily 1 group I member 3 (Homo sapiens) (UniProt Q14994); test: qHTS assay to identify small molecule antagonists of the constitutive androstane receptor (CAR) signaling pathway (AID 1224838);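 further: HepG2 cells stably expressing hCAR with CYP2B6 luciferase reporter stimulated by CITCO; nearly all actives have a fitted effect of over 40% in size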
How it was run: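 Antagonist mode used CITCO at a final 50 nM to activate CAR in human hepatoma HepG2 cells carrying stable hCAR and a 2.2 kb CYP2B6 promoter-luciferase construct. Compounds were tested at 15 concentrations over 24 h, with luminescence as the end point.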

[6] = biological target: Nuclear receptor subfamily 1 group I member 3 (Homo sapiens) (UniProt Q14994); test: qHTS assay to identify small molecule agonists of the constitutive androstane receptor (CAR) signaling pathway (AID 1224839); further: nearly all actives have a fitted effect of over 15% in size; further: potency means the concentration at half of the fitted maximal effect
How it was run: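 Readout: firefly luciferase luminescence via ONE-Glo. System: HepG2 double-stable for hCAR and CYP2B6-2.2kb. Conditions: 15-point compound titration, PK11195 at 0.75 uM final, 24 h incubation.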

[7] = biological target: Thyrotropin receptor (Homo sapiens) (UniProt P16473); test: qHTS assay to identify small molecule agonists of the thyroid stimulating hormone receptor (TSHR) signaling pathway (AID 1224843; calls by dose curve; further: nearly all actives have a fitted effect of over 45% in size)
How it was run: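 Agonist-mode screen: TSHR HEK293 cells received test chemicals for half an hour at room temperature, then HTRF cAMP detection reagents for one hour prior to fluorescence measurement. Each chemical ran as a 15-concentration series, triplicated.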

[8] = qHTS assay to identify small molecule agonists of the hypoxia (HIF-1) signaling pathway - cell viability counter screen (AID 1224844; calls by dose curve; further: nearly all actives have a fitted effect of over 50% in size)
How it was run: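 Cytotoxicity was measured in parallel with the HRE-driven beta-lactamase readout: after 17 hrs of compound exposure at 37C, HRE-bla ME-180 cells received CellTiter-Glo and luminescence was recorded 30 min later.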

[9] = qHTS assay to identify small molecule agonists of the hypoxia (HIF-1) signaling pathway (AID 1224846; active means well fitted activation curve with a large enough effect in the signal ratio in the repeat runs, not every such curve was filed as active; the % refers to the signal ratio)
How it was run: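 Compounds from the Tox21 10K library, dissolved in DMSO, are tested for induction of a hypoxia response element–controlled beta-lactamase reporter in ME-180 cells. Exposure lasts 17 hrs at 37C after a 5 hr settling period, followed by CCF4-AM FRET substrate.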

[10] = qHTS assay to identify small molecule agonists of H2AX - cell viability counter screen (AID 1224847; calls by dose curve; further: nearly all actives have a fitted effect of over 30% in size; further: potency means the concentration at half of the fitted maximal effect)
How it was run: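 For this counter screen, overnight-attached CHO-K1 cells received test compounds (15 concentrations, 0.76% DMSO final); 3 hr later at 37C, CellTiter-Glo reagent was added and luminescence recorded after 30 min at room temperature.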

[11] = qHTS RealTime-Glo MT Cell Viability Assay in HepG2 cells - 24 hour (AID 1224867); further: nearly all actives have a fitted effect of over 50% in size
How it was run: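 Cell number in HepG2 cultures estimated from NanoLuc luminescence generated by metabolic reduction of a prosubstrate by living cells. The homogeneous, nonlytic format allowed repeated reads at 0, 8, 16, 24, 32 and 40 h of compound exposure.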

[12] = qHTS RealTime-Glo MT Cell Viability Assay in HEK293 cells - 32 hour (AID 1224868); further: nearly all actives have a fitted effect of over 50% in size; further: potency means the concentration at half of the fitted maximal effect
How it was run: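 Homogeneous bioluminescent viability format in HEK293 cells (600 cells/well). Following 5 h at 37 C/5% CO2, 23 nL compound was pintooled; the signal was measured repeatedly during 40 h incubation.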

[13] = A CellTox Green Cytotoxicity Assay to monitor cytotoxicity in HEK293 cells - 0 hour (AID 1224869); further: nearly all actives have a fitted effect of over 50% in size
How it was run: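 Cells (HEK293, 600/well) and dye reagent are dispensed together. After 5 h at 37 C, 23 nL compound is pinned in. Plates stay at 37 C for 40 h with fluorescence read at 0h, 8h, 16h, 24h, 32h and 40h.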

[14] = qHTS assay to identify small molecule antagonists of the estrogen related receptor signaling pathway with the pleiotropic PPARgamma coactivator (PGC) from Tox21 10K library - cell viability counter screen (AID 1224840; active means well fitted cell-killing curve with a large enough effect in the repeat runs, not every such curve was filed as active; further: nearly all actives have a fitted effect of over 40% in size)
How it was run: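 Multiplexed viability counter screen in the PGC/ERR cell line: cells treated with DMSO-dissolved compounds for 17.5 hours at 37 C, then viability measured as CellTiter-Fluor fluorescence.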

[15] = qHTS assay to identify small molecule agonists of H2AX (AID 1224845; active means well fitted activation curve with a large enough effect in the signal ratio in the repeat runs, not every such curve was filed as active; the % refers to the signal ratio)
How it was run: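 Wild-type CHO-K1 cells, plated overnight, exposed 3hr at 37C to 15 concentrations (0.76% DMSO final). Lysed, then HTRF anti-pH2AX (S139) cryptate and anti-H2AX-d2 antibodies, 24 hr room temperature; 665/620 nm emission read.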

[16] = qHTS assay to identify small molecule antagonists of the estrogen related receptor signaling pathway with the pleiotropic PPARgamma coactivator (PGC) from Tox21 10K library (AID 1224841; call rule not given here; further: potency means the concentration at half of the fitted maximal effect)
How it was run: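 Steps: plate 2,000 PGC/ERR cells per well; incubate 6 h at 37 C with 5% CO2; transfer compounds from DMSO stocks by pin tool; incubate 18 h at 37 C; add One-Glo; measure luminescence 30 min later.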

[17] = qHTS assay to identify small molecule agonists of the estrogen related receptor signaling pathway with the pleiotropic PPARgamma coactivator (PGC) from Tox21 10K library (AID 1224842); further: nearly all actives have a fitted effect of over 15% in size
How it was run: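 PGC/ERR reporter cell line, 2,000 cells per well, incubated 6 h at 37 C before 23 nL compound in DMSO was added. After 18 h at 37 C, One-Glo luminescence read following 30 min at room temperature.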

[18] = qHTS assay to identify small molecule antagonists of the estrogen related receptor (ERR) signaling pathway from Tox21 library (AID 1224848); further: nearly all actives have a fitted effect of over 50% in size; further: potency means the concentration at half of the fitted maximal effect
How it was run: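 Quantitative high-throughput format: ERR reporter cells (2,000/well) pre-incubated 6 h, treated 18 h at 37 C with compounds in DMSO alongside positive and negative controls, then read by ONE-Glo luminescence.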

[19] = qHTS assay to identify small molecule agonists of the estrogen related receptor (ERR) signaling pathway from Tox21 library (AID 1224849; calls by dose curve; further: nearly all actives have a fitted effect of over 15% in size); settings: ERR reporter cell line, ONE-Glo luciferase, 18 h; at 92.4 µM (top of the series) unless noted
How it was run: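 Cells carrying the ERR reporter were plated and allowed to settle for 6 h, exposed to library compounds for 18 h at 37 C, then lysed with ONE-Glo and luminescence measured.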
On the % scale 0 is the no-effect control and ±100 the full control effect.

Sequence of Thyrotropin receptor (Homo sapiens) (P16473 whole entry, looked up): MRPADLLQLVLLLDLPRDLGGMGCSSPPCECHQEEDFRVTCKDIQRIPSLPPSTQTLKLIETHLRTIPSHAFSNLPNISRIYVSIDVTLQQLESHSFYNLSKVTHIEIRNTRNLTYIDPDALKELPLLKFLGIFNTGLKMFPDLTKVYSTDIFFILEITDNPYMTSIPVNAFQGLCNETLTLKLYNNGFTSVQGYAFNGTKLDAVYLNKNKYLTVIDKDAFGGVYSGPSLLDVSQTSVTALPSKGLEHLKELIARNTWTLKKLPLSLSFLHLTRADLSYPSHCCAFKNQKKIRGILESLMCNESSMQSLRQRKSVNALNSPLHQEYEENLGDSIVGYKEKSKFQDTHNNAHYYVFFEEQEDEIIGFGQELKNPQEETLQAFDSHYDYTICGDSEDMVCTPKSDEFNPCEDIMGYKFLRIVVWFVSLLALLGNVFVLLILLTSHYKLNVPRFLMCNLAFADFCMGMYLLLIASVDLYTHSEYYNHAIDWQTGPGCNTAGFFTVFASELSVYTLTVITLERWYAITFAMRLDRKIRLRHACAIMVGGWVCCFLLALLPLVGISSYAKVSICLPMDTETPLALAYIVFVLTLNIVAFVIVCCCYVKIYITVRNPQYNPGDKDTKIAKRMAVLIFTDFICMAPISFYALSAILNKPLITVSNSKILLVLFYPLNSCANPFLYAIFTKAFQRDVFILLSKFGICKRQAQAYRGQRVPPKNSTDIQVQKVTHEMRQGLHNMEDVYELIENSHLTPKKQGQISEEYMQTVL
Sequence of Luciferin 4-monooxygenase (Photinus pyralis) (P08659 whole entry, looked up): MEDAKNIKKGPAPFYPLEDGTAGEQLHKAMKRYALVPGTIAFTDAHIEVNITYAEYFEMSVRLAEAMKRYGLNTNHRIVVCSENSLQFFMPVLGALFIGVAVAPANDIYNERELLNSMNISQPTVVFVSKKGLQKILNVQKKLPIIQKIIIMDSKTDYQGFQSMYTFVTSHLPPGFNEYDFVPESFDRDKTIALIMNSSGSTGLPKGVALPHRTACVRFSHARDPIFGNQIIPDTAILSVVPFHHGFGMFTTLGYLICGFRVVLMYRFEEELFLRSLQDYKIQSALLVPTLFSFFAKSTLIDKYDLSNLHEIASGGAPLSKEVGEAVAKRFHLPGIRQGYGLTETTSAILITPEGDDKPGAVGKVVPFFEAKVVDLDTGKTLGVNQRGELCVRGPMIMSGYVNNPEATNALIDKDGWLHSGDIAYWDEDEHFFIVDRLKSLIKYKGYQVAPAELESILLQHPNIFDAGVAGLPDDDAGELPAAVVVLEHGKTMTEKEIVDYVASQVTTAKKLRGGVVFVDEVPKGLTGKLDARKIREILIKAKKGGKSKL
Sequence of Nuclear receptor subfamily 1 group I member 3 (Homo sapiens) (Q14994 whole entry, looked up): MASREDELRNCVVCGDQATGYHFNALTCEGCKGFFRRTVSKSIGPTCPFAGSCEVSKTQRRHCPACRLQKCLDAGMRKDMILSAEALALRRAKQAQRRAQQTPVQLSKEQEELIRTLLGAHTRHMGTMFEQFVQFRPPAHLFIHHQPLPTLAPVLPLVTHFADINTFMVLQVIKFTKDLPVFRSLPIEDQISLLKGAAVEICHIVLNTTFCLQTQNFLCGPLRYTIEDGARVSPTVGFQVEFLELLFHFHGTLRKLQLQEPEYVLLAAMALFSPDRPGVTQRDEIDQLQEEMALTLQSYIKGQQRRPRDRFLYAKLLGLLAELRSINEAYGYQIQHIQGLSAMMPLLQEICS

CC(=O)c1cc2ccccc2s1
inactive: Potency [1] | Potency [2] | Potency [3] | Potency [4] | Potency [5] | Potency [6] | Potency [7] | Potency [8] | outcome [9] | Potency [10] | Potency [11] | Potency [12] | Potency [13]

CCCCN1CCCC1C(=O)Nc1c(C)cc(C)cc1C (stereo not drawn)
inactive: Potency [1] | Potency [2] | Potency [3] | Potency [4] | Potency [5] | Potency [14] | Potency [7] | Potency [8] | Potency [15] | Potency [10] | Potency [11] | Potency [13]
active: Potency [6] 29.8 µM

CC(C)(C)CC(=O)OCC(=O)[C@@]1(O)CC[C@H]2[C@@H]3CCC4=CC(=O)C=C[C@]4(C)[C@H]3[C@@H](O)C[C@@]21C
inactive: Potency [2] | Potency [3] | Potency [4] | Potency [5] | Potency [6] | Potency [17] | Potency [7] | Potency [15] | outcome [9] | activity change, positive = activation [19] -49.3% [at 42.5 µM] | Potency [11] | Potency [13]
active: Potency [1] 26.6 µM | Potency [16] 23.7 µM | Potency [10] 55.2 µM | Potency [18] 26.6 µM | Potency [12] 19 µM

O=C(Cn1ccnc1[N+](=O)[O-])NCCO
inactive: Potency [1] | Potency [2] | Potency [3] | Potency [4] | Potency [5] | Potency [6] | Potency [7] | Potency [8] | Potency [15] | outcome [9] | Potency [10] | Potency [11] | Potency [12] | Potency [13]

Cc1cc2c(OCC(CNC(C)(C)C)OC(=O)c3ccccc3)cccc2[nH]1 (stereo not drawn)
inactive: Potency [1] | Potency [2] | Potency [3] | Potency [4] | Potency [5] | Potency [6] | Potency [14] | Potency [8] | Potency [15] | outcome [9] | Potency [11] | Potency [13]

CNC(=O)c1cnn(-c2nc(N)c3ncn([C@@H]4O[C@H](CO)[C@@H](O)[C@H]4O)c3n2)c1
inactive: Potency [1] | Potency [2] | Potency [3] | Potency [4] | Potency [5] | Potency [6] | Potency [14] | Potency [7] | Potency [8] | Potency [15] | outcome [9] | Potency [11] | Potency [12] | Potency [13]

CCCC(=O)C(=O)O
inactive: Potency [1] | Potency [2] | Potency [3] | Potency [4] | Potency [5] | Potency [6] | Potency [15] | outcome [9] | Potency [10] | Potency [11] | Potency [12] | Potency [13]

CCCCCCCCN
inactive: Potency [1] | Potency [2] | Potency [3] | Potency [4] | Potency [5] | Potency [6] | Potency [14] | Potency [8] | Potency [15] | Potency [10] | Potency [11] | Potency [12] | Potency [13]

OCCOCC#CCOCCO
inactive: Potency [1] | Potency [2] | Potency [3] | Potency [4] | Potency [5] | Potency [6] | Potency [14] | Potency [8] | Potency [15] | outcome [9] | Potency [10] | Potency [11] | Potency [12] | Potency [13]

CC1(C)[C@H](C(=O)O)N2C(=O)C[C@H]2S1(=O)=O
inactive: Potency [1] | Potency [2] | Potency [3] | Potency [4] | Potency [5] | Potency [6] | Potency [16] | Potency [17] | Potency [8] | Potency [15] | outcome [9] | Potency [10] | Potency [18] | activity change, positive = activation [19] 5.98% [at 42.5 µM] | Potency [11] | Potency [12]

CC(C)(c1ccccc1)c1ccccc1
active: Potency [6] 45.1 µM
inactive: Potency [1] | Potency [2] | Potency [3] | Potency [4] | Potency [5] | Potency [14] | Potency [7] | Potency [15] | outcome [9] | Potency [10] | Potency [11] | Potency [12] | Potency [13]

CC=C(Cl)Cl
inactive: Potency [1] | Potency [2] | Potency [3] | Potency [4] | Potency [5] | Potency [6] | Potency [14] | Potency [7] | Potency [8] | Potency [15] | outcome [9] | Potency [10] | Potency [11] | Potency [12] | Potency [13]

CC1(C)O[C@@H]2C[C@H]3[C@@H]4C[C@H](F)C5=CC(=O)C=C[C@]5(C)[C@H]4[C@@H](O)C[C@]3(C)[C@]2(C(=O)CO)O1
inactive: Potency [1] | Potency [2] | Potency [3] | Potency [4] | Potency [5] | Potency [6] | Potency [14] | Potency [7] | Potency [8] | Potency [15] | outcome [9] | Potency [10] | Potency [11] | Potency [12] | Potency [13]

CC(C)(C)C(=O)C(=O)O
inactive: Potency [1] | Potency [2] | Potency [3] | Potency [4] | Potency [5] | Potency [6] | Potency [8] | Potency [15] | Potency [11] | Potency [12] | Potency [13]

CC(C)=CCC1C(=O)N(c2ccccc2)N(c2ccccc2)C1=O
inactive: Potency [1] | Potency [2] | Potency [3] | Potency [4] | Potency [5] | Potency [6] | Potency [14] | Potency [7] | Potency [15] | Potency [10] | Potency [11] | Potency [12]

OC1(c2ccccc2)CCNCC1
inactive: Potency [1] | Potency [2] | Potency [3] | Potency [4] | Potency [5] | Potency [6] | Potency [16] | Potency [17] | Potency [7] | Potency [8] | Potency [15] | outcome [9] | Potency [10] | Potency [18] | activity change, positive = activation [19] 5.89% [at 42.5 µM] | Potency [11] | Potency [12] | Potency [13]

O=c1[nH]ncc2ccccc12
inactive: Potency [1] | Potency [2] | Potency [3] | Potency [4] | Potency [5] | Potency [6] | Potency [14] | Potency [7] | Potency [8] | Potency [15] | outcome [9] | Potency [10] | Potency [11] | Potency [12] | Potency [13]
